Source: PubChem BioAssay (National Center for Advancing Translational Sciences (NCATS))
HPGD inh: inhibitors of human 15-hydroxyprostaglandin dehydrogenase (HPGD) | P15428 | purified HPGD, NADH fluorescence kinetic, PGE2 substrate | Potency, µM, for the others: at the highest dose activity change, negative = inhibition, usual class: inhibitors | 150,000 tested, 4.3% active; further: potency means the concentration at half of the fitted maximal effect
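NADH formation kinetics: reaction with 30 uM PGE2 and 1 mM NAD+ (final), 20 nM enzyme, Tris-HCl pH 8 with Tween 20, after 15 min compound preincubation at room temperature. Fluorescence change, last versus first of five reads.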
Lamin A splicing: LMNA splicing modulation. Potency, µM (titrated, usually from 46.1 µM), for inactives: at the top dose ratio change, negative = inhibition, actives largely listed as inhibitors. HeLa LMNA splicing GFP/RFP minigene ratio, 48 h. 200,000 tested, 0.01% active. AID 1487; active means well fitted inhibition curve with a large enough effect in the signal ratio, with a control signal flat, not every such curve was filed as active; inconclusive means small, poorly fitted or top-dose-only effect, or effect the other way, or a change in a side signal; the % refers to the signal ratio; further: potency means the concentration at half of the fitted maximal effect
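Read-out is the ratio of GFP to DsRed2 object intensity, acquired by 488 nm laser-scanning cytometry on HeLa lamin A-EGFP minigene reporter cells. Compound incubation 48 hrs at 37 °C in Opti-MEM with 2% FBS; DMSO 0.5% final.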
KinaseGlo FLuc: blocks Kinase-Glo luciferase, a counter-screen artifact. Potency, µM (doses to about 38.3 µM), for inactives: at the top dose activity change, negative = inhibition, usual class: inhibitors. 200,000 tested, 0.28% active. Q27757. Kinase-Glo luciferase, ATP luminescence, 8 min; active means well fitted inhibition curve with a large enough effect; inconclusive means small, poorly fitted or top-dose-only effect; further: potency means the concentration at half of the fitted maximal effect; nearly all actives have a fitted effect of over 60% in size
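Substrate mix (final 50 mM imidazole pH 7.2, 50 mM KCl, 7 mM MgCl2, 10 uM ATP, 0.01% Tween 20, 0.05% BSA) plus pin-tool compound, then Kinase-Glo detection mix; 8 min ambient, luminescence read.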
PNC inhibitor: perinucleolar compartment assembly inhibition | 140,000 tested, 3.1% active | PC3M PTB-GFP, PNC prevalence imaging, 16 h; hits give low values | activity change (PNC), negative = inhibition, % at 10 µM;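 active means readout at or below -70, meaning at least 70% loss of cells showing the perinucleolar compartment, a nuclear body marking cancer cells; inconclusive means readout between -30 and a set limit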;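 further: plate controls were DMSO wells for no effect and camptothecin positive control wells for full effect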
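PC3M cells stably expressing PTB-GFP, 750–1000 cells/well, treated 16 h at 37 °C with compound (23 nl of library stock), in duplicate. After paraformaldehyde fixation and Hoechst stain, imaged at 20x; PNC prevalence scored by image analysis.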
ALDH1A1 inh: ALDH1A1 (human) enzyme inhibition; P00352; Purified ALDH1A1, NADH fluorescence, propionaldehyde substrate; Potency, µM (doses to about 75.3 µM), for the others: at the top dose activity, negative = inhibition, hits mostly inhibitors; 220,000 tested, 7.3% active; AID 1030;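 further: potency means the concentration at half of the fitted maximal effect; plate controls were no enzyme wells and a reference inhibitor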
Target sequence (P00352 whole entry, looked up): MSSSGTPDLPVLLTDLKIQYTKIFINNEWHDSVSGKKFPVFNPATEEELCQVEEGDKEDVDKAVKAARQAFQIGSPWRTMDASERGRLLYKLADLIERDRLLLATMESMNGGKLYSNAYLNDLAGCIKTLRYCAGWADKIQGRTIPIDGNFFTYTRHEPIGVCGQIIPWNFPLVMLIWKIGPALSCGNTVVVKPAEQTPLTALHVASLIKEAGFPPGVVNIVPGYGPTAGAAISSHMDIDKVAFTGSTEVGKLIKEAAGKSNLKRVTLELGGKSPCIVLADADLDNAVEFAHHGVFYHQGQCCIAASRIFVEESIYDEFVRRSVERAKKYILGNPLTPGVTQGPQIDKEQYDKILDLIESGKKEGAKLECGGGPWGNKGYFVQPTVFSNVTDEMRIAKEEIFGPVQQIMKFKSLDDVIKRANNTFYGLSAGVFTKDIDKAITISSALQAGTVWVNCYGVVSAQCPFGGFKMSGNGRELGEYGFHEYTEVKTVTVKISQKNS
* = called active by the depositor; u = inconclusive; x = no result shown; [ ] = dose if it differs, or a comment. A selection: hits, their analogues and other compounds. The true share with any hit is near 10%. Unless noted, the call rests on the fitted dose curve; in most records, active means well fitted inhibition curve with a large enough effect (not every such curve was filed as active); inconclusive means small, poorly fitted or top-dose-only effect, or another doubt; inactive means no such curve, though single readings can be large or run the other way. Unless noted, on the % scale 0 is the no-effect control and ±100 the full control effect.

SMILES	HPGD inh	Lamin A splicing	KinaseGlo FLuc	PNC inhibitor	ALDH1A1 inh
Cc1ccccc1OCc1nc2ccccc2[nH]1	x	x	13µM*	x	-1%
CSc1nc2sc3c(c2c(=O)n1C1CCCCC1)CCN(C)C3	-3%	-8%	4%	-10	7%
N/C(Cc1cccc2ccccc12)=N\OC(=O)c1ccc(Br)o1	x	x	-3%	x	10µM*
CC1(C)CC(=O)C2=C(C1)Nc1ccccc1N=C2	-12%	-1%	-18%	-14	1.8µM*
COc1ccccc1CNC(=O)COCc1cc(-c2cccs2)on1	x	-16%[46 µM]	x	x	x
Cc1ccccc1-c1cc(C(=O)Nc2sc(C(=O)OC(C)C)c(C)c2C#N)c2ccccc2n1	16µM*	u	-7%	u	8.9µM*
COCCn1c(=O)c(-c2cccs2)nc2cnc(N(C)C)nc21	x	6%	x	x	u
CCN(CC)c1ccc(NC(=O)c2cccc(OC)c2)c(C)c1	-6%	u	4%	u	-9%
O=C(CSCC(=O)N1CCCCC1)Nc1nc(-c2cccs2)cs1	-19%	0%	6%	7	u
O=C(NCc1ccco1)c1cc2ccc(O)cc2oc1=O	u	17%	5µM*	30	u
CCCOc1ccc(-c2cccc(NS(=O)(=O)c3cc(OC)ccc3OC)c2)nn1	x	11%[46 µM]	x	x	x
COC(=O)CCCn1c(C)cc(C(=O)CCl)c1C	x	-11%[9.22 µM]	-1%	x	0.5µM*
Cc1ccccc1OCc1nnc(SCC(=O)Nc2ccc3nc(SCC(=O)Nc4ccccc4)sc3c2)n1C	-12%	u	6%	u	13µM*
O=C(NN=C1CCCCCC1)c1cn(-c2ccccc2)nc1-c1ccccc1	-4%	-3%	1%	30	3.5µM*
Cc1cccc(Cn2c(SCc3ccc(C(=O)NCc4ccccc4)cc3)nc3cccnc32)c1	x	-23%[46 µM]	x	x	x
N#C/C(=C\c1cn[nH]c1-c1ccc(Cl)cc1)C(=O)NCc1ccccc1	u	2%	-5%	u	22µM*
Cc1ccc(NC(=O)Cn2c(=O)cnc3ccccc32)cc1S(=O)(=O)N(C)C	-13%	u	3%	u	14µM*
COc1ccc(NC(=S)N(CCCN2CCCC2)Cc2cccn2Cc2ccc(Cl)cc2)cc1Cl	x	u	-2%	x	u
C#CCCCO/N=C1/C[C@@H](O)[C@@H](O)[C@@H]2[C@@H]3C(=O)N(C[C@@H]4CCCO4)C(=O)[C@H]3CC[C@H]12	x	x	x	x	2%[13.5 µM]
Cc1ccc(S(=O)(=O)Cn2nnnc2C(C(C)C)N2CCc3ccccc3C2)cc1 (stereo not drawn)	-29%	10%	0%	u	10µM*
Cc1ccc(NS(=O)(=O)c2cccc([N+](=O)[O-])c2)nc1	x	-9%[46 µM]	-2%	x	11µM*
Cc1ccc(CNC(=O)CC(C)CC2=NS(=O)(=O)c3ccccc3N2)cc1 (stereo not drawn)	x	15%[46 µM]	x	x	x
O=C(O)C1CC=CCC1C(=O)Nc1ccc(S(=O)(=O)N2CCCc3ccccc32)cc1 (stereo not drawn)	-15%	u	2%	9	22µM*
CCc1cc2ccc(C)cc2nc1SCC(=O)c1ccc(NC(C)=O)cc1	8.9µM*	11%	4%	98	25µM*
CCOc1ccc(OCC(=O)Nc2nccs2)cc1	x	x	11µM*	x	6%
SMILES	HPGD inh	Lamin A splicing	KinaseGlo FLuc	PNC inhibitor	ALDH1A1 inh
CCOC(=O)CCN1C(=O)[C@H]2[C@H]3[C@H](O)[C@H](O)C/C(=N/NC(=O)OCc4ccc(OC)cc4)[C@@H]3CC[C@@H]2C1=O	x	x	x	x	-10%[13.5 µM]
O=C(NN1C(=O)C2C3C=CC(C3)C2C1=O)c1ccncc1 (stereo not drawn)	-8%	2%	-1%	-113*	15%
Cc1cc(-c2ccccc2)n(-c2ccc(C(N)=O)cc2)n1	32µM*	-17%	4%	-17	u
O=C(Nc1c(-c2ccccc2)nc2ccccn12)c1ccco1	-2%	-2%	0%	-82*	-12%
Cn1c(=O)c2ncn(CC(=O)NCCC3=CCCCC3)c2n(C)c1=O	-15%	-7%	6%	-100*	u
CC(C)C(=O)Nc1cccc(NC(=S)NC(=O)c2ccccc2Cl)c1	0%	0%	4%	39	u
CC(=O)NC1C(=O)Nc2c1cccc2C(F)(F)F (stereo not drawn)	-5%	-1%	1%	u	0.28µM*
COc1cnc(SCc2ccc(Cl)cc2Cl)nc1Cl	18µM*	u	-7%	17	7.1µM*
c1ccsc1	-15%	x	x	x	8%
COc1ccc(-n2c(=O)c(-c3cccs3)nc3cnc(N4CCN(C)CC4)nc32)cc1	x	-11%	x	x	1%
CCN1C(=O)N[C@@H](c2ccco2)C(C(=O)OC)=C1C	-8%	u	-1%[7.66 µM]	x	11%[13.5 µM]
CC1CC(C)CN(C(=O)c2ccc(NC(=O)c3ccc(=O)[nH]c3)cc2)C1 (stereo not drawn)	7.9µM*	2%	0%	21	-6%
NS(=O)(=O)c1ccc(NC(=O)COC(=O)c2cnc(Cl)c(Cl)c2)cc1	x	x	x	x	20µM*
Cn1cccc1CC(=O)N/N=C\c1c2ccccc2cc2ccccc12	-10%	2%	-3%	-11	-2%
O=C(O)Cc1sc(N/N=C\c2ccccc2)nc1-c1ccccc1	u	u	-4%	31	1.1µM*
Cc1ccccc1Cn1c(Oc2ccccc2F)nc2c1c(=O)n(C)c(=O)n2C	x	4%[46 µM]	x	x	x
COc1cccc(N2C(C(C)=O)=NN(c3ccccc3)C2c2ccc(N3CCOCC3)cc2)c1 (stereo not drawn)	-7%	u	-7%	u	14µM*
O=C1CCCC(=O)C1=Cc1c[nH]c2ccccc12	22µM*	u	-1%	21	u
CCOc1ccc(S(=O)(=O)NCCc2csc(-c3ccc(Cl)cc3)n2)cc1	x	6%[46 µM]	x	x	x
Clc1ncc(CN2CCN(c3ccccc3)CC2)s1	x	u	1%	x	-1%
COC(=O)CSc1nc2c(c(=O)n(C)c(=O)n2C)n1CCC(C)C	14µM*	-8%	1%	u	13µM*
CC(=O)OC[C@@H]1O[C@@H](O/N=C2/C[C@@H](O)[C@@H](O)[C@@H]3[C@@H]4C(=O)N([C@@H](C)c5ccccc5)C(=O)[C@H]4CC[C@@H]23)[C@H](OC(C)=O)[C@H](OC(C)=O)[C@@H]1OC(C)=O	x	x	x	x	4%[13.5 µM]
Nc1c(C(=O)NC2CC2)sc2nc3c(c(-c4ccco4)c12)CC/C3=C/c1ccco1	16µM*	2%	-13%	4	16µM*
CCOC(=O)C1(CCCc2ccccc2)CCN(C(=O)c2cc(C)nc(C)n2)CC1	x	u	-1%	x	u
Cc1cc2ccccn2c1C(=O)c1cc([N+](=O)[O-])cc([N+](=O)[O-])c1	x	-7%[46 µM]	0%	x	u
COc1cc(-c2cc(=O)c3c(O)c(OC)c(OC)c(O)c3o2)ccc1O	x	x	x	x	28µM*
CC(C)NC(=O)N1CCC2(CC1)CCN(C(=O)c1cc(C(F)(F)F)cc(C(F)(F)F)c1)CC2	-11%	x	-1%	x	3%
COCC(=O)NCCSc1c(C)[nH]c2ccccc12	u	-5%	3%	u	3%
